Measured values published in PubChem BioAssay.
The source made the active and inactive calls.

Columns and labels:
[1] = system: PRMT1 (protein arginine N-methyltransferase 1); test: small molecules binding arginine methyltransferase PRMT1 – biochemical, small-molecule microarray, 635 nm fluorescence, primary screen (AID 1088); conditions: higher = more signal;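 also: binding of Prmt1 protein to compounds spotted on small-molecule microarray slides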
[2] = growth effects on S. cerevisiae YJM789 – YJM789 clinical isolate, OD600, 24 h, basal, primary screen (AID 1089); conditions: higher = more signal, called active from +8 up or from −8 down;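 also: growth of clinical yeast isolate S. cerevisiae YJM 789 seeded 1000 cells per well; test concentration not given here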
[3] = S. pombe growth modifiers, basal conditions – strain 972, OD600, 24 h, no modulator, primary screen (AID 1090);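 also: basal condition with compound alone and no growth modifier present; test concentration not given here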; conditions: S. pombe 972 growth, higher = more signal, called active from +8 up or from −8 down
[4] = budding yeast growth modifiers under rapamycin – strain BY4716, OD600, 96 h, primary screen (AID 1091); also: test concentration not given here; conditions: S. cerevisiae BY4716 + rapamycin, higher = more signal, called active from +8 up or from −8 down
[5] = biological target: Torsin-1A-interacting protein 2 (Homo sapiens) (UniProt Q8NFQ8); test: small molecules binding lysate-expressed LULL1 – cell lysate, human LULL1 lysate, 635/667 nm fluorescence, primary screen (AID 1092); conditions: small-molecule microarray, hLULL1 lysate binding, 635 nm fluorescence; higher = more signal;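 also: probe is lysate of COS7 cells overexpressing human LULL1; score merges per-feature 667 nm fluorescence with signal-to-noise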
Chain of Torsin-1A-interacting protein 2 (Homo sapiens) (Q8NFQ8 whole entry, looked up): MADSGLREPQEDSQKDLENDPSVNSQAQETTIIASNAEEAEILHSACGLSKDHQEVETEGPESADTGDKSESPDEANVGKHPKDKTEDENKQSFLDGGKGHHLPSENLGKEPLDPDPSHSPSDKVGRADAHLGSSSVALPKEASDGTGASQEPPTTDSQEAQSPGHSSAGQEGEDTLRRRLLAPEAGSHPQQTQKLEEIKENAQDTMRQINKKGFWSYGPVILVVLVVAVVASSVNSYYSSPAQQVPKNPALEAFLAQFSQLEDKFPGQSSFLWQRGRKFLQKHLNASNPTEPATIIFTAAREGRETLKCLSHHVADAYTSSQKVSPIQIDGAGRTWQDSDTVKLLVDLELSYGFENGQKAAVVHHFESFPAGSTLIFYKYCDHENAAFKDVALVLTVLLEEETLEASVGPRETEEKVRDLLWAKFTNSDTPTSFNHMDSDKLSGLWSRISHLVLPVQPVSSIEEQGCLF

[6] = optical density change of DRC41 E. coli – strain DRC41, OD650, 24 h, E. coli filamentation project, primary screen (AID 1093);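 also: MC1000 strain lacking acrAB efflux and sulA so SOS filamentation is blocked; test concentration not given here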; conditions: E. coli DRC41 growth, higher = more signal, called active from +8 up or from −8 down
[7] = probe aLefty2 binding to arrayed compounds – biochemical, biotinylated probe, 635/667 nm fluorescence, primary screen (AID 1094); conditions: small-molecule microarray, higher = more signal;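 also: score merges spot fluorescence near 667 nm with spot signal-to-noise ratio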
[8] = system: Noggin (protein binding on small-molecule microarray); test: small molecules binding Noggin protein – biochemical, 635/667 nm fluorescence, primary screen (AID 1095); conditions: 635 nm fluorescence, higher = more signal;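 also: score merges 667 nm feature fluorescence with signal to noise over triplicate slides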
[9] = biological target: Neurogenic locus notch homolog protein 3 (Homo sapiens) (UniProt Q9UM47); test: small molecules binding NOTCH3 protein – biochemical, 635/667 nm fluorescence, primary screen (AID 1096); conditions: small-molecule microarray, 635 nm fluorescence, higher = more signal
Chain of Neurogenic locus notch homolog protein 3 (Homo sapiens) (Q9UM47 whole entry, looked up): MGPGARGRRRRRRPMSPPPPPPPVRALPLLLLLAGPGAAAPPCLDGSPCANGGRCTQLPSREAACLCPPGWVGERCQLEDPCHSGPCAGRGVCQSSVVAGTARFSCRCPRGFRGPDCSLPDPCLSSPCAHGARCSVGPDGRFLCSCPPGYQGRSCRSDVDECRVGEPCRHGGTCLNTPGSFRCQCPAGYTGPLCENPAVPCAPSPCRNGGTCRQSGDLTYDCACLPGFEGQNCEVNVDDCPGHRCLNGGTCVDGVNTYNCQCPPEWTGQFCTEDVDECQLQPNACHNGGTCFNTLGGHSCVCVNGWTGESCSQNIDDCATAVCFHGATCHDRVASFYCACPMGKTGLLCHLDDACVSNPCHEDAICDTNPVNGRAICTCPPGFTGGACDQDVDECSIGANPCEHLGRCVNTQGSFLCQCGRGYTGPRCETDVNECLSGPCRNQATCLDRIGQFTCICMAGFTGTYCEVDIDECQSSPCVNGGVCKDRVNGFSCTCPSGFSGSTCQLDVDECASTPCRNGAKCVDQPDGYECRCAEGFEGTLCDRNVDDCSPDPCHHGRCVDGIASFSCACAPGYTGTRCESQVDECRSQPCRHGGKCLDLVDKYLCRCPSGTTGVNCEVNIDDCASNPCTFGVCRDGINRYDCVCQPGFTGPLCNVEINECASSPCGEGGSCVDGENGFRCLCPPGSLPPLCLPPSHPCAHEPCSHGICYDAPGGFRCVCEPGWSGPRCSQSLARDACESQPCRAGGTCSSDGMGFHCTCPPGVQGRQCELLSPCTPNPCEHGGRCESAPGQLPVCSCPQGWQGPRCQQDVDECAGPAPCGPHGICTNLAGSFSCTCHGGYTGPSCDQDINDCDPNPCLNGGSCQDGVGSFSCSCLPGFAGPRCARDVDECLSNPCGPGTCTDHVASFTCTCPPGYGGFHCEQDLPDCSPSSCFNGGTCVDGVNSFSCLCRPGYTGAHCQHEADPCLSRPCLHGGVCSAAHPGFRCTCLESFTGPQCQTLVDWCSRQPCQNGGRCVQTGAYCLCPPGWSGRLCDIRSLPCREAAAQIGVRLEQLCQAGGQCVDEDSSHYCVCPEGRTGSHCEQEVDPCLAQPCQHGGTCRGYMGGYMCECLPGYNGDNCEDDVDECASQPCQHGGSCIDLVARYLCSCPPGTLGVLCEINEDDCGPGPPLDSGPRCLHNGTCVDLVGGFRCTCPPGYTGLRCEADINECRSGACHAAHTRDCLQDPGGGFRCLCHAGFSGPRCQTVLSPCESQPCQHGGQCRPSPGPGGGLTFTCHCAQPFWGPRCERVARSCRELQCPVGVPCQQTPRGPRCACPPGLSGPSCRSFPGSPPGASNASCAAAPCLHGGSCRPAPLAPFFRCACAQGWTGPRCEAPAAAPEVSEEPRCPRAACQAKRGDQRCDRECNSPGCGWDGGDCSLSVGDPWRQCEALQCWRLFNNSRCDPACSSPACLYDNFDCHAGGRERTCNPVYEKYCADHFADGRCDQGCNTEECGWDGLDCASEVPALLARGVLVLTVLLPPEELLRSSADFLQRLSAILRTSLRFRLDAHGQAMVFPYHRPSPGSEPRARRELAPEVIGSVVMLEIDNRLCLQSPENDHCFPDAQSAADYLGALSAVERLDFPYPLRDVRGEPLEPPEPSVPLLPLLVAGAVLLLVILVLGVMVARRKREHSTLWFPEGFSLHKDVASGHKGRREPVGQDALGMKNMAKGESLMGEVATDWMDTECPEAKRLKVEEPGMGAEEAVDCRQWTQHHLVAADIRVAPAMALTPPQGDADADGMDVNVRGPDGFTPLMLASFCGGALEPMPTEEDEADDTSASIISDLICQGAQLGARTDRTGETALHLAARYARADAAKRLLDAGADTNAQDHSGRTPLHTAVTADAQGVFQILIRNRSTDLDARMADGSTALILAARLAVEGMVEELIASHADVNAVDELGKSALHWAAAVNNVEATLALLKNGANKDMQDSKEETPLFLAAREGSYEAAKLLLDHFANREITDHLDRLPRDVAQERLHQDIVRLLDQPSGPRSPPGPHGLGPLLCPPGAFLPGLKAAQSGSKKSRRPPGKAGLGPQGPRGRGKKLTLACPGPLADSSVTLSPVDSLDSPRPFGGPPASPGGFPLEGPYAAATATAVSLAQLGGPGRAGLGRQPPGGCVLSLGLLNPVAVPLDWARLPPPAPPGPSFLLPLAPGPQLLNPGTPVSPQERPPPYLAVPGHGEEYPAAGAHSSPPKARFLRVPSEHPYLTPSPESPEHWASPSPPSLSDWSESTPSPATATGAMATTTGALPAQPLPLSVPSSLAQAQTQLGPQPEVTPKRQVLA

[10] = probe aEGFR binding to arrayed compounds – biochemical, biotinylated probe, 635/667 nm fluorescence, primary screen (AID 1097); conditions: small-molecule microarray, higher = more signal;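 also: probe is a biotinylated anti-EGFR antibody binding compounds printed on slides; score combines fluorescence near 667 nm and signal to noise of each spot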
[11] = system: Plasmodium falciparum Sir2 (PF13_0152, Sir2A); test: Plasmodium falciparum Sir2A binding compounds – biochemical, small-molecule microarray, 635 nm fluorescence, primary screen (AID 1098); conditions: fluorescence 635 nm, higher = more signal;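 also: score merges spot fluorescence intensity with its signal-to-noise ratio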
[12] = probe aDKK1 binding to arrayed compounds – biochemical, biotinylated probe, 635/667 nm fluorescence, primary screen (AID 1099); conditions: small-molecule microarray, higher = more signal;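 also: score merges 667nm spot fluorescence with signal to noise across triplicate slides; reference of the scale not given here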
[13] = probe aCHRDL2 binding to arrayed compounds – biochemical, biotinylated probe, 635/667 nm fluorescence, primary screen (AID 1100); conditions: small-molecule microarray, higher = more signal
[14] = change in splice reporter luminescence, either direction, cell-based, HEK293, spliceosome inhibition project, primary screen (AID 1101); conditions: HEK293 splicing luciferase reporter, 24 h, higher = more signal, called active from +8 up or from −8 down;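 also: HEK293 cells carrying a splicing-competent luciferase reporter gene; test concentration not given here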
[15] = biological target: Fibroblast growth factor 10 (Homo sapiens) (UniProt O15520); test: compounds binding fibroblast growth factor 10 – biochemical, small-molecule microarray, 635 nm fluorescence, primary screen (AID 1102); conditions: FGF10 binding, fluorescence 635 nm, higher = more signal
Chain of Fibroblast growth factor 10 (Homo sapiens) (O15520 whole entry, looked up): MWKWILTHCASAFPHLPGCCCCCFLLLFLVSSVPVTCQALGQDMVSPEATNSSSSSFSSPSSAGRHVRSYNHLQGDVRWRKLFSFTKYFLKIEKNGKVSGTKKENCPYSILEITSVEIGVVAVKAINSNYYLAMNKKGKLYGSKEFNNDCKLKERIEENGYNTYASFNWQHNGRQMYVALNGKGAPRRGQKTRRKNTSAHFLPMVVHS

[16] = system: glycogen synthase kinase-3 (GSK3A per assay name; protocol says GSK3B); test: compounds binding glycogen synthase kinase-3 – biochemical, small-molecule microarray, 635 nm fluorescence, GSK3A, primary screen (AID 1103); conditions: fluorescence 635 nm, higher = more signal; also: the record names both GSK3A and GSK3B
[17] = biological target: Epidermal growth factor receptor (Homo sapiens) (UniProt P00533); test: compounds binding epidermal growth factor receptor – biochemical, small-molecule microarray, 635 nm fluorescence, primary screen (AID 1104); conditions: EGFR binding, higher = more signal;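 also: score merges 667 nm emission intensity with spot signal to noise over triplicate slides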
Chain of Epidermal growth factor receptor (Homo sapiens) (P00533 whole entry, looked up): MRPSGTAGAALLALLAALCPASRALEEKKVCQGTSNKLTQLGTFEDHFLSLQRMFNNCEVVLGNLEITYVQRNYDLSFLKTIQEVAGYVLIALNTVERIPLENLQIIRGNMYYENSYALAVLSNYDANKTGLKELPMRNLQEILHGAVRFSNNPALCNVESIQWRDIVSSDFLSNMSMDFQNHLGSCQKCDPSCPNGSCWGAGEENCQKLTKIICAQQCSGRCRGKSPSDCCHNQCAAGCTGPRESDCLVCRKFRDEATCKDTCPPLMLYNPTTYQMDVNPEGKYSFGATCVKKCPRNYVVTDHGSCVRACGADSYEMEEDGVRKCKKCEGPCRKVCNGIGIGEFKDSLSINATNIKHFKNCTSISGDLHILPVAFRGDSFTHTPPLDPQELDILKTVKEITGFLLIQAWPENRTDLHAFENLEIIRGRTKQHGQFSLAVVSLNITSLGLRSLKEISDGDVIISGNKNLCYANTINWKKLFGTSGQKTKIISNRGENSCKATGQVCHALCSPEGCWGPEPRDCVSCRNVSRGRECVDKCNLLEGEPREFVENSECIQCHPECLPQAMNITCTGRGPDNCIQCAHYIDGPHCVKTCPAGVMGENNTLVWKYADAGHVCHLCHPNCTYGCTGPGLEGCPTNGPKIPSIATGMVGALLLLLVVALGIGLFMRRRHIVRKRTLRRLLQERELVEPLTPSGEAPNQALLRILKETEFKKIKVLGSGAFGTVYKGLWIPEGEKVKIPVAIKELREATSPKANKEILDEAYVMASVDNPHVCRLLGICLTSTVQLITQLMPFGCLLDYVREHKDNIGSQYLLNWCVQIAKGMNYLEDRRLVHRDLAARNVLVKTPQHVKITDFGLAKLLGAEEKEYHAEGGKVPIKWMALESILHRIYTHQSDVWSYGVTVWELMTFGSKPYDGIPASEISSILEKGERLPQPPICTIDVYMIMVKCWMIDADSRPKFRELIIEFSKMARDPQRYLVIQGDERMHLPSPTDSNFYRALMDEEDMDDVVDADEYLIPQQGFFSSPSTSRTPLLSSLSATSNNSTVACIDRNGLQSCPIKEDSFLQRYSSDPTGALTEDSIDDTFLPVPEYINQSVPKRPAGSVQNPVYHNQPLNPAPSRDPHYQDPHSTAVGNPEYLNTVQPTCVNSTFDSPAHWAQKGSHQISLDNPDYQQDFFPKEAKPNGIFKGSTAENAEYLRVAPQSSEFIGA

[18] = biological target: Follistatin-related protein 3 (Homo sapiens) (UniProt O95633); test: compounds binding follistatin-related protein 3 – biochemical, small-molecule microarray, 635 nm fluorescence, primary screen (AID 1105); conditions: FSTL3 binding, higher = more signal;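 also: score merges emission near 667 nm and signal to noise per printed spot across three slides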
Chain of Follistatin-related protein 3 (Homo sapiens) (O95633 whole entry, looked up): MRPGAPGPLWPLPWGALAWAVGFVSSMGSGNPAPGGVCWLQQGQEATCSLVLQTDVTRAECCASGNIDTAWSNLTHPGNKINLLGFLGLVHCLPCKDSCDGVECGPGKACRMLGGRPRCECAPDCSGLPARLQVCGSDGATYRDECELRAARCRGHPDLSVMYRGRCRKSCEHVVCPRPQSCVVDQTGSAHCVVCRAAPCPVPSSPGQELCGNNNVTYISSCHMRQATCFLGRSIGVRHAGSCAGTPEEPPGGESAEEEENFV

[19] = biological target: Dickkopf-related protein 1 (Homo sapiens) (UniProt O94907); test: small molecules binding DKK1 protein – biochemical, small-molecule microarray, 635 nm fluorescence scan, primary screen (AID 1106); conditions: higher = more signal;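 also: score merges emission near 667 nm with signal to noise over three replicate slides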
Chain of Dickkopf-related protein 1 (Homo sapiens) (O94907 whole entry, looked up): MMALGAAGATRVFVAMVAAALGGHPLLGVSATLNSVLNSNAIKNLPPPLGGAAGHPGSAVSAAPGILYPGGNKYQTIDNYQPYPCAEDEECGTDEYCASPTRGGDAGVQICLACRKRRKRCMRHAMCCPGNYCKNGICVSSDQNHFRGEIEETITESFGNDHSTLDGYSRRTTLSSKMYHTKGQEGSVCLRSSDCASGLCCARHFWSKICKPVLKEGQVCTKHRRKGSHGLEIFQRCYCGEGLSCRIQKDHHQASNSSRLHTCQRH

[20] = system: Inhibin beta A chain (activin A); test: small molecules binding activin A – biochemical, small-molecule microarray, 635 nm fluorescence scan, primary screen (AID 1107); conditions: INHBA, higher = more signal;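 also: mouse activin A protein probed at 4.33 µg/mL on printed slides; score merges bound-protein fluorescence near 667 nm with spot signal-to-noise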

| SMILES | composite z-score [1] | z-score [2] | z-score [3] | z-score [4] | composite z-score [5] | z-score [6] | composite z-score [7] | composite z-score [8] | composite z-score [9] | composite z-score [10] | composite z-score [11] | composite z-score [12] | composite z-score [13] | z-score [14] | composite z-score [15] | composite z-score [16] | composite z-score [17] | composite z-score [18] | composite z-score [19] | composite z-score [20] |
| --- | --- | --- | --- | --- | --- | --- | --- | --- | --- | --- | --- | --- | --- | --- | --- | --- | --- | --- | --- | --- |
| CCCCN1CC=CC23O[C@@H]4/C=C\CCCOC(=O)C4[C@H]2C(=O)N(C(CO)C(C)C)[C@@H]3C1=O (stereo not given in full) | -0.385 | 0.383 (inactive) | -0.74 (inactive) | 0.0577 (inactive) | 0.601 | -0.714 (inactive) | -0.165 | -0.21 | -0.754 | 0.371 | -0.459 | -0.277 | -0.179 | 0.558 (inactive) | -0.138 | -0.115 | 0.183 | -0.436 | 0.323 | 1.21 |
| COc1ccc([Si](C)(C)[C@@H]2[C@@H](CC(=O)N(CCO)Cc3ccccc3)O[C@]3(C(=O)N(Cc4ccc(I)cc4)c4ccccc43)[C@H]2C)cc1 | 1.55 | 0.383 (inactive) | 1.53 (inactive) | 2.57 (inactive) | -0.0159 | 1.26 (inactive) | 0.408 | 1.63 | 1.12 | 0.338 | 0.625 | 0.346 | 0.351 | -2.35 (inactive) | 1.1 | 0.301 | 1.03 | 1.37 | 1.2 | 1.58 |
| CN(C)CCCC[C@@H]1NC(=O)[C@H]2C[C@@H](C(=O)O)[C@@H](c3ccc(O)cc3)N2C1=O | 1.54 | -0.116 (inactive) | -1.99 (inactive) | 0.193 (inactive) | 4.23 | 2.11 (inactive) | 1.55 | 2.16 | 1.02 | 1.33 | 2.03 | 2.45 | 1.64 | -1.28 (inactive) | 1.55 | 1.44 | 1.85 | 1.53 | 2.03 | 1.98 |
| C=CCNC(=O)[C@@H]1[C@H]2C(=O)O[C@H](c3ccccc3)[C@H](c3ccccc3)N2[C@H](c2ccc(OCCO)cc2)[C@@]12C(=O)Nc1ccc(C#CC3(O)CCCCCC3)cc12 | 1.45 | 1.84 (inactive) | 0.267 (inactive) | 4.71 (inactive) | 2.55 | 1.2 (inactive) | 0.0208 | 1.03 | 1.07 | 0.0519 | 1.42 | 0.535 | 0.65 | -1.43 (inactive) | 0.986 | 1.22 | 0.378 | 0.826 | 0.371 | -0.0995 |
| COc1ccc(C(=O)Nc2ccc3c(c2)[C@@]2(O[C@H](CCO)[C@@H]([Si](C)(C)c4ccc(OC)cc4)[C@@H]2C)C(=O)N3Cc2ccccc2)cc1 | 1.28 | -0.0565 (inactive) | -4.96 (inactive) | 2.7 (inactive) | 1.94 | 0.629 (inactive) | -0.0124 | 1.32 | 0.742 | -0.0828 | 0.578 | -0.267 | 0.546 | -4.86 (inactive) | 0.517 | 0.369 | 0.252 | 0.527 | 0.27 | 1.17 |
| CCOC(=O)C1=CCC(c2cc3ccccc3[nH]2)N(CCN2CC(C(=O)OCC)=CCC2c2cc3ccccc3[nH]2)C1 (stereo not given) | 1.4 | -1.61 (inactive) | 0.97 (inactive) | -0.34 (inactive) | 3.38 | 0.053 (inactive) | 0.0094 | 0.38 | 0.862 | -0.0084 | 0.497 | 0.237 | 0.368 | -1.3 (inactive) | 0.631 | 1.03 | 0.149 | 0.673 | 0.0665 | 1.14 |
| COC(=O)[C@]1(Cc2ccccc2)N=C(c2ccc(OCCCO)cc2)O[C@@H]1c1ccccc1CN=[N+]=[N-] | 1.56 | 0.738 (inactive) | 0.237 (inactive) | 34.8 (active) | 2.34 | -0.156 (inactive) | 0.0647 | 0.615 | 0.399 | -0.0967 | 0.965 | 0.266 | 0.98 | 1.76 (inactive) | 0.506 | 0.509 | -0.296 | 0.175 | -0.0456 | 0.702 |
| CC(C)(C)OC(=O)CC[C@]1(C(=O)NCC(O)CO)N=C(c2ccc(OCCCO)cc2)O[C@H]1c1ccccc1N=[N+]=[N-] (stereo not given in full) | 0.98 | -0.652 (inactive) | -0.0793 (inactive) | -0.517 (inactive) | 3.62 | 0.821 (inactive) | 0.595 | 0.187 | 0.398 | 0.0506 | 1.18 | 1.24 | 1.31 | -0.254 (inactive) | 1.4 | -0.0629 | -0.0913 | 0.352 | 0.175 | -0.0171 |
| [N-]=[N+]=Nc1ccccc1C[C@@]1(C(=O)NCc2ccccc2)N=C(c2ccc(OCCCO)cc2)O[C@@H]1c1ccccc1N=[N+]=[N-] | 1.58 | -0.642 (inactive) | -0.468 (inactive) | 5.27 (inactive) | 1.69 | 0.0498 (inactive) | 0.469 | 1.2 | 0.762 | 0.0883 | 1.07 | 0.61 | 1.01 | -0.457 (inactive) | 1.1 | 0.913 | 0.0359 | 0.309 | -0.0102 | 1.04 |
| C=CCOC(=O)[C@@H]1[C@H]2C(=O)O[C@H](c3ccccc3)[C@H](c3ccccc3)N2[C@H](c2ccc(OCCOC(=O)[C@H]3C[C@H]4C(=O)N5CCC[C@H]5C(=O)N4[C@H]3c3cccc(OCCO)c3)cc2)[C@@]12C(=O)Nc1ccc(I)cc12 | 1.53 | 1.3 (inactive) | 2.38 (inactive) | 4.79 (inactive) | 1.6 | -0.333 (inactive) | -0.0125 | 1.52 | 1.11 | 0.0238 | 1.56 | -0.0777 | 0.0879 | 0.388 (inactive) | 1.05 | 1.24 | 1.08 | 1.42 | 1.06 | -0.0842 |
